Out of some 400,000 compounds screened, about 2,100 (0.53%) were called active. Another 14% or so got no clear call; they are omitted. This is one part of a sample in which actives are shown more often than they occur. The rule behind the calls is not given here.

Chain of Ataxin-2 (Homo sapiens) (Q99700 whole entry): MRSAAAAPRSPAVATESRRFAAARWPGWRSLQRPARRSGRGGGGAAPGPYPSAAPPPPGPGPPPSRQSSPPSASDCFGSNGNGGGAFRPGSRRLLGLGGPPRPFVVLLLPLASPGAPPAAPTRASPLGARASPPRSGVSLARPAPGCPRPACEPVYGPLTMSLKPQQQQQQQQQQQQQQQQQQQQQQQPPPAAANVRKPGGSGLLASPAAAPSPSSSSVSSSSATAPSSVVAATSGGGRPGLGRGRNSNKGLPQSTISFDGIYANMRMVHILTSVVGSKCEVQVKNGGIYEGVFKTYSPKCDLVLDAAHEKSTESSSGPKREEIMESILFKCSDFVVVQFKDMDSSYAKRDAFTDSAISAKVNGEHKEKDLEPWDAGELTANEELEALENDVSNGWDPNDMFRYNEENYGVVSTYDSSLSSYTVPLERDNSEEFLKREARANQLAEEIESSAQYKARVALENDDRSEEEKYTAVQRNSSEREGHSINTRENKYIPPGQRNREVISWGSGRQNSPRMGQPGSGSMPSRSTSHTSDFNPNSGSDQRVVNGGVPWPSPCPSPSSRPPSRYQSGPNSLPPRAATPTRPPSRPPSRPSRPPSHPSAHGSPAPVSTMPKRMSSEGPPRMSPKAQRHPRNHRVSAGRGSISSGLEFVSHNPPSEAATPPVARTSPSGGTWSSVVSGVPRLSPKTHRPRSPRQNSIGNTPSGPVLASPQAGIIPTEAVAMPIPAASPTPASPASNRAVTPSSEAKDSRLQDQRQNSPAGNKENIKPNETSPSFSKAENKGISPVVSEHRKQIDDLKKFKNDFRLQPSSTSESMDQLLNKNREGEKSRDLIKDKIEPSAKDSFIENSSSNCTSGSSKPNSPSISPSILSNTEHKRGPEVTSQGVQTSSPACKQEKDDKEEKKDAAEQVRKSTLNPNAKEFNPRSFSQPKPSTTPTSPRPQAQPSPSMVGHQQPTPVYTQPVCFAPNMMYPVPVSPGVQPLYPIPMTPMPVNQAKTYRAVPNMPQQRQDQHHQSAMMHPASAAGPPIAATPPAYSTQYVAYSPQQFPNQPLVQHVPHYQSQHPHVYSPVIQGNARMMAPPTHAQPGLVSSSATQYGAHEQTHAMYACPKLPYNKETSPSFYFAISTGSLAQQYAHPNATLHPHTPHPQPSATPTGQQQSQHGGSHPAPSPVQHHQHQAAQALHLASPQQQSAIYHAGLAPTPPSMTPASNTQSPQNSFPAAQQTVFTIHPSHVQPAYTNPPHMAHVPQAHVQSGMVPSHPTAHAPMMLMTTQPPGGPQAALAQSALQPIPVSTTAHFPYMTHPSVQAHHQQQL

The experiment addresses Ataxin-2 (Homo sapiens) (UniProt Q99700). The experiment can be described thus: qHTS for Inhibitors of ATXN expression. The class given is functional.
Regarding `COc1cc(/C=C(\CC(=O)O)c2nc3ccccc3s2)cc(OC)c1O`, the Potency entry was “inactive”.
The entry for `CCCCC(=O)N/N=C/c1ccc(-c2ccc([N+](=O)[O-])cc2)o1` is “inactive”; for `O=C(Oc1cccc2cccnc12)c1cccc(N2C(=O)C3C4CCC(C4)C3C2=O)c1` (stereo unspecified) it is “inactive”; for `O=C1c2sccc2-c2cccc3cccc1c23` it is “inactive”.
In the case of `O=C1NC[C@H](CCCCN2C[C@H](Cc3ccccc3)N(CCc3ccccc3)C(=O)C2=O)N(CCC2CCCCC2)C1=O` it was 20 µM (active); in that of `COc1ccccc1-c1cc(C(F)(F)F)nc(S(=O)(=O)CCCC(=O)N2CCCCC2C)n1` (stereo unspecified), 39.8 µM (active); in that of `COC(=O)C1=CN(C(C)C)C=C(C(=O)OC)C1c1cccc(OC)c1`, “inactive”.
Regarding `CC(C)CC(COCc1cccc(C(F)(F)F)c1)N1CCN(C(=O)c2cccc(C(F)(F)F)c2)CCC1=O` (stereo unspecified), the Potency is 31.6 µM (active).
Regarding `O=C1N/C(=C/c2cccn2-c2ccccc2)C(=O)N1Cc1ccc(F)cc1`, the Potency entry is “inactive”.
As to `CCOC(=O)c1cc2c(=O)n3ccccc3nc2n(Cc2ccccc2)c1=N`, the Potency entry is “inactive”.
The entry for `O=C(CN1C(=O)NC(Cc2c[nH]c3ccccc23)C1=O)Nc1cccc(S(=O)(=O)N2CCCC2)c1` (stereo unspecified) is “inactive”; for `CC(=O)Oc1c(Cl)cc(Cl)cc1/C=C/c1ccc2ccccc2n1` it is “inactive”; for `Cc1cc(=O)oc2cc(OC(=O)c3ccco3)ccc12` it is “inactive”.
As for `C[C@@H]1CCCCO[C@@H](CN(C)CC2CCCCC2)[C@@H](C)CN([C@H](C)CO)C(=O)c2cc(NS(=O)(=O)c3ccc(Cl)cc3)ccc2O1`, the Potency is 31.6 µM (active).
In the case of `Cc1ccc(CNS(=O)(=O)c2ccc3c(c2)CCN3C(=O)CCCC(=O)O)cc1`, the Potency entry is “inactive”.
In the case of `COc1ccc(N2CCN(C(=O)[C@H](C)NC(=O)c3ccccc3Cl)CC2)cc1`, the Potency entry is “inactive”.
In the case of `CC1=C(C(=O)N2CCCC(C(=O)c3cccc(C(F)(F)F)c3)C2)OCCO1` (stereo unspecified), the Potency result was “inactive”.
In the case of `COc1ccc(C(=O)CC(SCC(NC(C)=O)C(=O)O)c2ccc(Cl)cc2)cc1OC` (stereo unspecified) it was 31.6 µM (active); in that of `CCOC(=O)c1c(NC(=O)c2ccc(S(=O)(=O)N(CC(C)C)CC(C)C)cc2)sc2c1CCN(CC)C2`, “inactive”; in that of `CSCCC(NC(=O)C1CCCC1)c1nnc2ccccn12` (stereo unspecified), “inactive”.
Regarding `COc1cccc(CNCCc2c[nH]c3ccccc23)c1OCc1ccccc1F`, the Potency is 28.2 µM (active).
In the case of `CCOC(=O)c1cc2c(=O)n3ccccc3nc2n(Cc2ccco2)/c1=N\C(=O)c1cccc(Br)c1` it was “inactive”; in that of `Cc1cc(SCC(=O)Nc2cccnc2Cl)nc2ccccc12`, “inactive”.
Turning to `CCOc1ccccc1NC(=O)c1ccc2c(O)c(S(=O)(=O)c3ccccc3)c(O)nc2c1`, the Potency entry was “inactive”.
Regarding `Nc1c(C(=O)N/N=C/c2cccnc2)oc2nc(-c3ccccc3)cc(-c3ccco3)c12`, the Potency result was “inactive”.
With `CCCc1c(C(=O)N/N=C/c2ccc(OCc3ccc(F)cc3)cc2)nnn1-c1nonc1N`, the Potency result is “inactive”.
`Clc1cccc(CNc2ccn3nc(-c4ccc(OCCN5CCOCC5)cc4)cc3n2)c1`: the Potency was 28.2 µM (active).
Take `Cc1cc(C)c2cc3c(N)c(C(=O)N4CCc5ccccc5C4)sc3nc2c1`: the Potency result was “inactive”.
Consider `Cc1ccc(CNC(=O)c2cccc3c2C(=O)c2ccc(N4CCC(C)CC4)cc2S3(=O)=O)cc1`, for which the Potency entry is “inactive”.
With `COC(=O)C1=C(C)N(Cc2ccccc2)C(NCc2ccccc2)=N[C@H]1c1cccc(C(F)(F)F)c1`, the Potency was 35.5 µM (active).
As to `COC(=O)c1sc(-c2ccc(C(C)(C)C)cc2)cc1NC(=O)/C=C/C(=O)O`, the Potency is 39.8 µM (active).
As for `CN(C(=O)COC(=O)c1nc(Cl)c(Cl)c(Cl)c1Cl)C1CCS(=O)(=O)C1` (stereo unspecified), the Potency was 33.6 µM (active).
In the case of `CNC(=O)c1cc2c(=O)n3cccc(C)c3nc2n(C(C)C)c1=N`, the Potency result is “inactive”.
Consider `Nc1c(C(=O)Nc2ccccc2F)sc2nc(-c3ccco3)ccc12`, for which the Potency entry is “inactive”.
For `Cc1ccccc1NCc1ccc([N+](=O)[O-])s1`, the Potency entry was “inactive”.
With `O=C(c1ccccc1)C1Oc2ccccc2C2CC(c3cccs3)=NN12` (stereo unspecified), the Potency entry was “inactive”.
For `O=C(CNC(=O)OCc1ccccc1)Oc1cc2oc(=O)cc(-c3ccccc3)c2cc1Cl`, the Potency result was “inactive”.
With `CCOc1ccc(S(=O)(=O)N2CCN(C)CC2)cc1NC(=O)c1ccccc1F`, the Potency result is “inactive”.
With `CCN(CC)CCOC(=O)c1ccc(NC(=O)CCCN2C(=O)/C(=C\c3cccs3)SC2=S)cc1`, the Potency was 31.6 µM (active).
For `CCOC(=O)c1ccc(NC(=O)CC2Nc3ccccc3NC2=O)cc1` (stereo unspecified), the Potency entry is “inactive”.
The entry for `Nc1nc2ccccc2cc1S(=O)(=O)c1ccccc1` is “inactive”.
On to `CC1=CC(C)(C)Nc2ccc(OC(=O)CCN3C(=O)c4ccccc4C3=O)cc21`, for which the Potency is 25.1 µM (active).
For `O=C(Nc1cccc(C(F)(F)F)c1)C1CC(=O)N(Cc2ccco2)C1` (stereo unspecified), the Potency entry is “inactive”.
Turning to `CCOc1ccc(CNC(=O)Nc2ccccc2)cc1`, the Potency result is “inactive”.
With `CN(C)CCN=c1cc(-c2ccccc2)oc2ccc(Cl)cc12`, the Potency result was “inactive”.
Consider `COc1cc(/C=C/C(=O)OCC(=O)N2CCC(Cc3ccccc3)CC2)ccc1O`, for which the Potency result is “inactive”.
The entry for `N=c1oc2ccccc2cc1-c1nc(-c2ccccc2)cs1` is “inactive”; for `Cc1ccc(CN2C(=O)CCC2C(=O)N2CCN(c3ccccc3)CC2)cc1` (stereo unspecified) it is “inactive”.
Take `Cc1ccc(S(=O)(=O)N(C)c2ccc(OC(=O)c3cccs3)cc2)cc1C`: the Potency entry is “inactive”.
In the case of `COc1cccc(NC(=O)N2CCCC2C(=O)NCc2ccccc2F)c1` (stereo unspecified) it was “inactive”; in that of `C=CCn1cccc(/C=C/C(=O)c2ccc(C(C)(C)C)cc2)c1=S`, 35.5 µM (active).
In the case of `COc1cccc(C(=O)Nc2ccc3[nH]c(O)nc3c2)c1OC` it was “inactive”; in that of `COc1ccc(/C=C2\SC(=S)N(CCCC(=O)Nc3cc(C)on3)C2=O)cc1OC`, “inactive”.
For the compound `Cc1ccc(NC(=O)C2CC(=O)N(C(C)C)C2)cc1C` (stereo unspecified), the Potency result is “inactive”.
Turning to `CCCNC(=O)C[S+]([O-])Cc1nc(-c2ccccc2C)oc1C` (stereo unspecified), the Potency entry is “inactive”.
Turning to `N#Cc1nc(/C=C/c2ccccc2)oc1NCCCN1CCOCC1`, the Potency result was “inactive”.
Regarding `C[C@H](CO)N1C[C@H](C)[C@H](CN(C)C(=O)c2ccccc2)OCc2ccccc2-c2c(n(C)c3ccccc23)C1=O`, the Potency was 22.4 µM (active).
On to `Cc1ccc(CNC(=O)Cn2ncn3cccc3c2=O)cc1`, for which the Potency result is “inactive”.
For `Cc1cc(C)n(-c2nnc(Cl)c3ccccc23)n1`, the Potency was 39.8 µM (active).
Consider `CCOCCCn1/c(=N/C(C)=O)c(C#N)cc2c(=O)n3ccccc3nc21`, for which the Potency result is “inactive”.
On to `CN(O)C(=S)c1ccccc1`, for which the Potency was 8.91 µM (active).
On to `CCOc1ccc(Nc2oc(/C=C/c3cccc(OC)c3)nc2C#N)cc1`, for which the Potency result is “inactive”.
As to `CCCN1C2CCCC1CC(N=C(S)Nc1cccc(C)c1)C2` (stereo unspecified), the Potency result is “inactive”.
`COC(=O)CCCC(=O)NC1CCCc2c1cnn2-c1ccc(F)cc1F` (stereo unspecified): the Potency entry was “inactive”.
For `O=C(CSc1nc(-c2ccc(F)cc2)[nH]c1-c1ccc(F)cc1)Nc1ccc2c(c1)OCCO2`, the Potency was 39.8 µM (active).
Regarding `C[C@@H]1CN([C@H](C)CO)S(=O)(=O)c2ccc(C#C[C@@H](C)O)cc2O[C@@H]1CN(C)Cc1ccc(-c2ccccc2)cc1`, the Potency is 20 µM (active).
Consider `Cc1ccc(NC(=O)CC2Nc3ccccc3NC2=O)cc1C` (stereo unspecified), for which the Potency result was “inactive”.
In the case of `O/N=C1\CCCc2ccc3ccccc3c21` it was “inactive”.
Turning to `Cc1cc(N2CCN(C)CC2)nc2ccc(NC(=O)Nc3cccc(Cl)c3)cc12`, the Potency is 31.6 µM (active).
In the case of `CCN(CC)CCNS(=O)(=O)c1ccc2c3c(cccc13)C(=O)N2` it was “inactive”; in that of `COc1cccc(-c2ccc3c(N)c(C(=O)Nc4cc(F)ccc4F)sc3n2)c1`, “inactive”.

The values are drawn from ChEMBL document CHEMBL1201862, “PubChem BioAssay data set” (2004).
